The whole screen tested about 31,000 sequences, of which about 1,400 (4.5%) were called active. This excerpt belongs to a sample that is enriched for actives. Unmarked numbers belong to inactive results.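 How the source made its calls: active means median seed-adjusted z-score above 1 or below -1; inactive means the rest.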
Test: Novel Modifiers of Survival Motor Neuron (SMN) Protein: Gene Identification via Genome-wide siRNA Screen;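 further: luminescence tracks full-length SMN protein made from the SMN2 reporter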
Details: HEK293T SMN2-luciferase reporter, siRNA knockdown, 72 h; actives lie on both sides
In short: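 Each of three siRNAs per gene is reverse-transfected (1 pmol) into reporter HEK293T cells whose luciferase output tracks SMN protein level. After 72 h culture, ONE-Glo luminescence is control-normalized, log10-transformed and MAD-standardized; Common Seed Analysis deprioritizes seed-driven hits.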

Row | Sequence | median seed-adjusted z-score
1 | GGGUCACACUAUUUCGUGUTT against ARIH1 | -0.443
2 | GGCUUCUUCUAUUCAAUUUTT against BCL6B | 0
3 | GGAGUUAUAUUUAGUGAUATT against ABCA10 | -0.104
4 | GGAGAAAUCAGCUACAGGATT against SRD5A2 | 0.185
5 | CCCUAGGCCUUUUACGAAATT against RAG1 | -1.35 (active)
6 | CACUAGGAAUCACACCGUUTT against TINAG | 0.374
7 | CGACGAUUCGUGCUUAAUATT against MYO5C | 0
8 | CCUACAAUGUGGUGCAUAUTT against DYRK4 | -0.824
9 | GAGUCACAGUCGUUAUUCUTT against CNOT4 | -0.116
10 | GAAAAUGUGGGAUCAAGAATT against COQ7 | 0.159
11 | GAACCUCUCUGAAACUGCUTT against PBLD | -0.0809
12 | GGACCCUACCAGAACUACATT against SEMA6D | 0.0624
13 | ACCGCUUCAUGUCUGCGUATT against SF3A2 | -1.7 (active)
14 | CAGGUAUUGUGGAAAGUAUTT against ADH4 | -0.0991
15 | GGAAUAACAGUUGUAGGAATT against TMTC3 | 0.266
16 | GCAAGUCGUCUAUUCAGAATT against RRAGD | 0.313
17 | GCUCAUACCUCGGAUGUCATT against GPR31 | -0.0381
18 | CCCACUAAAUUUUCGGAAATT against ATAD2 | -0.246
19 | CUCUCUAUAUUGAAACCAATT against CHN1 | 2.1e-05
20 | GCCAGAAUCCUUUAGCAGUTT against CRTC1 | 0.00363
21 | GAACGUACUCUUGCUUAUATT against ATP6V1D | 0.594
22 | GCAACCCACCAAUAACUAATT against ADAM29 | 0.904
23 | GCGUGAUCAUCGAUGUGGATT against SLC5A7 | 0.624

Row | Sequence | median seed-adjusted z-score
24 | GCCCAUUGGAUAUCAGUAUTT against STRADB | 0.21
25 | AGCACUGCAUGUUCACCGATT against KLHL25 | -0.0146
26 | GCCUCAGAAUUUAAUCAAATT against ALB | -0.153
27 | GCUGGUCCCUUGGAUAAGATT against MED1 | -0.855
28 | CGACUACCCAUACUCUCCATT against CDC34 | 0
29 | GGAGAUUCCAUAAGACAAUTT against ZNF114 | -0.303
30 | GAUGCGAUUUGAUGAGAUATT against EPS15L1 | -0.0511
31 | CCAGUGUCAUAAACCUGUATT against NUDT4 | -0.0306
32 | CCAAUAUUCGACUUGCGUATT against XPO1 | 1.12 (active)
33 | GAACGUAAGAAAUACAAUUTT against HSPA4L | 0.288
34 | CCACCUAUAAAGUUCUAAATT against CAPRIN1 | 1.36 (active)
35 | CAGUCGAUGUCCAUGAAUATT against LRRN1 | -0.407
36 | GCAAAGCUAUUGCAUUGAATT against HSDL2 | -0.0717
37 | CCACGGUGAUAACAGACAUTT against ALDH8A1 | 0.0628
38 | GCUCAACAGUCCCUAGUUATT against RSC1A1 | 0.438
39 | GAAUAGACCUGAAGACAAATT against CFLAR | -0.413
40 | GUCUAAAUCUCGUUCCAAATT against SRrp35 | -0.0574
41 | UGAAAGGACUGGAGUCCAATT against OLFM1 | -0.103
42 | GAUCGACUGCUAGAGAGUATT against DCLK1 | 0.193
43 | GGCAGAUAUUUAAGCCUAUTT against HDAC2 | -1.27 (active)
44 | GAAUAGAUUUCAGUAGUAUTT against DDI2 | 1.27 (active)
45 | CUAUAGCAAGUGAACUAAATT against COG5 | -0.0609
46 | GGUCUGGAGAAGGUGCAUATT against ANGPTL4 | 1.37 (active)

Row | Sequence | median seed-adjusted z-score
47 | UCAGCUUCAGCUUAACUGATT against TUBA1B | 0.0888
48 | GCUAAACAGUUCGCAAGGATT against IGF2R | 0.274
49 | CCUUUUUGCUGGACACUGUTT against PLEKHF1 | 0.055
50 | GGACCAAGCCCUAAAGGAATT against 4-Sep | -0.0124
51 | GAUUACUUCUUGACUAUCATT against OCRL | -0.545
52 | GUCCUUUAACUGAAGCUUUTT against NDUFB9 | -0.982
53 | CAGUUGCAACUCUUCGUGATT against ALB | -0.153
54 | CCAUCAGUACAUAUCCGAATT against ABCA8 | -0.666
55 | GGCUCGUAUUUUCUGGUUUTT against ACHE | 0
56 | CGAAAAGUCUCACAGUGGATT against ZNF563 | 0.00283
57 | GAAUGCAGGGAGAAACUUATT against TRIM64 | -0.024
58 | CCAACAAGCUGUCUCCCUATT against CENPB | 0.292
59 | GGUAAAGGGAAGUAACUAUTT against SLC2A13 | -0.0451
60 | GGGUGGAGGUGUACUAUGATT against LOXL2 | 0.177
61 | CAACCUUCCUCGGACUAAUTT against SLC26A2 | -1.25 (active)
62 | GCAACACCAUCGUCUGUGATT against P2RY13 | -0.0427
63 | GGUGGAGACAUUUACAUCUTT against CREB3L1 | 0.708
64 | CCAUCUCUACCGACGAAGATT against ARHGEF1 | -0.0658
65 | CAACGAAGAGGGCAUGUUUTT against MEOX2 | 1.36 (active)
66 | GCUGCUAUCAGUGAACGGATT against LIN7A | -1.39 (active)
67 | GGGUCUUACGAAUGCGGAATT against ZNF618 | 0.311
68 | GAAGAACUCGAAUAUGUCATT against ASNSD1 | 0.437
69 | AGGGCUAUCUGGUAUCUGUTT against SNRPF | -2.66 (active)

Reference: PubChem BioAssay AID1347426 (Functional Genomics Laboratory (NCATS/FGL), 2020)
